Compound activity (PubChem)
Rows were chosen to be rich in hits. Some 17% of all compounds tested hit in one or more screens of this group.
ATXN2 expr inh – Primary qHTS for Inhibitors of ATXN expression; HEK-293 ATXN2-luciferase reporter, luminescence, 24 h; AID 1745845, 2022; Potency, µM (highest dose often 57 µM), for the others: at the top dose activity change, negative = inhibition, usual class: inhibitors; hit rate 0.72% among 360,000; note: % is set by controls: 0 for no effect and ±100 for the full control effect; nearly all actives have a fitted effect of over 55% in size
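ATXN2-luciferase reporter cells (luciferase flanked by upstream and downstream ATXN2 gene portions) were treated 24 h at 37 °C with compounds at up to 57 uM. SteadyGlo luminescence gave expression; GF-AFC fluorescence gave viability.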
S2 tox – Viability Counterscreen for Primary qHTS for Inhibitors of ATXN expression. S2 cells (HEK-293 line with an ATXN2-luciferase reporter) viability, CellTiter-Fluor protease fluorescence, 24 h. Potency, µM (top dose mostly 56.7 µM), actives largely listed as cytotoxic. hit rate 0.49% among 400,000; note: nearly all actives have a fitted effect of over 40% in size
HepG2 tox – qHTS for Inhibitors of TGF-b: Cytotox Counterscreen. HepG2 CAGA-GFP viability, ATP luminescence, 18 h. AID 588856, 2011. hit rate 0.76% among 410,000. Potency, µM (titrated, usually from 46.1 µM), without a hit: top-dose activity change, negative = cytotoxicity, actives largely listed as cytotoxic
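CellTiter-Glo luminescence gave cytotoxicity after 18 hours at 37 degrees C. The cells were HepG2 CAGA-GFP in 1% FBS DMEM, stimulated with 500 pg/mL TGF-beta after compound addition. %Activity was normalised to no-cell wells (complete cell-killing) and DMSO (no toxicity), and curves were fitted and classified.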
DT40 TDP1 CPT – qHTS for Inhibitors of human tyrosyl-DNA phosphodiesterase 1 (TDP1): qHTS in cells in presence of CPT; chicken DT40 Tdp1-/-;hTDP1 cells + 20 nM CPT, ATP luminescence, 48 h; Potency, µM (series often up to 46.2 µM), for inactives: top-dose activity change, negative = growth inhibition, hits mostly inhibitors; hit rate 12% among 420,000; note: % is set by controls: 0 for no effect and ±100 for the full control effect; nearly all actives have a fitted effect of over 55% in size
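Chicken DT40 Tdp1-/- cells complemented with human TDP1, 400 cells/well, exposed to compounds plus 20 nM camptothecin for at least 48 h at 37 C; viability read as ATP content by CellTiter-Glo luminescence.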
TDP1 cell noCPT – qHTS for Inhibitors of human tyrosyl-DNA phosphodiesterase 1 (TDP1): qHTS in cells in absence of CPT | DT40 Tdp1-/- hTDP1 cells, no CPT, ATP luminescence, 48 h | AID 686978, 2013 | hit rate 15% among 420,000 | Potency, µM (doses to about 46.2 µM), for the others: top-dose activity change, negative = growth inhibition, hits mostly inhibitors; note: % is set by controls: 0 for no effect and ±100 for the full control effect; nearly all actives have a fitted effect of over 55% in size
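DT40 Tdp1-/-;hTDP1 cells, no CPT (DMSO vehicle only), 400 cells/well; compounds pin-transferred; ≥48 hr, 37 °C; CellTiter-Glo 30 min RT dark, luminescence read.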
TGFb inhibitor – qHTS for Inhibitors of TGF-b; AID 588855, 2011; HepG2 CAGA-GFP TGF-b/SMAD3 reporter, GFP fluorescence, 18 h; TGF-beta stimulated, 500 pg/mL final; Potency, µM (top dose mostly 46.1 µM), for inactives: at the highest dose activity, negative = inhibition, hits mostly inhibitors; hit rate 1.2% among 410,000; note: % is set by controls: 0 for no effect and ±100 for the full control effect; nearly all actives have a fitted effect of over 65% in size
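First, reporter cells (HEPG2 CAGA-GFP) rested 2 h at 37 degrees C. Next, compounds were pinned in and TGF-beta added to 500 pg/mL final. After 18 h, GFP was imaged per cell and summed per well.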
* = called active by the depositor; i = inactive; ? = inconclusive; . = not tested or not shown; [ ] = dose if it differs, or a comment. Calls come from the whole dose curve; as a rule, active = well fitted curve in the direction sought with a large enough effect; inconclusive = small, poorly fitted or top-dose-only effect, or another doubt; inactive = no such curve, though single readings can be large; an effect the other way counts as inactive or inconclusive. Potency is the fitted concentration of half-maximal effect.

SMILES	ATXN2 expr inh	S2 tox	HepG2 tox	DT40 TDP1 CPT	TDP1 cell noCPT	TGFb inhibitor
O=C(Nc1ccc(N2CCN(C(=O)c3ccc(Cl)cc3)CC2)cc1)c1cccs1	3%	i	0%	-26%	8%	-25%
O=c1cc(CSc2nc(NCc3ccccc3)c3ccccc3n2)nc2ccc(Cl)cn12	-7%	?	10%	16µM*	12µM*	0%
CCCc1cc(=O)oc2c3c(ccc12)OCN(Cc1ccccc1OC)C3	-10%	.	-11%	.	.	5%
O=C1NC2=C(C(=O)CCC2)C(c2ccccc2)N1 (stereo not given)	-7%	i	0%	-3%	-23%	0%
O=C(Nc1ccc(Cl)cn1)c1cccc2ccccc12	.	i	2%	5.2µM*	5.8µM*	0%
CCCCN(C(=O)c1cccc(S(=O)(=O)N2CCN(Cc3ccccc3)CC2)c1)c1ccccc1	-17%	i	4%	?	16µM*	0%
CC(C)N(CCCNC(=O)Cn1c(=O)c2cccn2c2ccccc21)Cc1ccccc1	-16%	i	-6%	18µM*	-16%	-14%
Cc1nc2c(C#N)c(C)[nH]n2c(=O)c1Cc1ccccc1	5%	i	3%	-18%	-9%	-9%
CCn1nc(C)c(CCN(C)C(=O)Nc2cc(OC)c(OC)c(OC)c2)c1C	13%	i	-3%	-1%	-12%	?
CCOc1ccc(N(CC(=O)NC2CCCC2)C(=O)CSc2nnc(COc3ccccc3)o2)cc1	2%	i	-21%	21µM*	21µM*	-2%
Cc1ccc(C(=O)NNC(=O)C2CCCN(c3ncccn3)C2)cc1 (stereo not given)	-11%	i	3%	-2%	2%	0%
Cc1nn(-c2ccccc2)c(Cl)c1CN(C(=O)CCl)c1ccc(Cl)cc1	14µM*	11µM*	7.9µM*	7.3µM*	6.5µM*	10µM*
Cc1ccc(C)c(NC(=O)COc2coc(CN3CCc4ccccc4C3)cc2=O)c1	?	i	-3%	18µM*	16µM*	-8%
O=C(NC(NC1CCS(=O)(=O)C1)C(Cl)(Cl)Cl)c1ccc(Br)cc1 (stereo not given)	-20%	i	-33%	8.2µM*	7.3µM*	?
CN(C1CCCCC1)S(=O)(=O)c1ccc(S(=O)(=O)N(CC(=O)Nc2ccccc2)C2CC2)cc1	.	i	-25%	?	23µM*	?
O=C(NCc1ccc(F)cc1)c1ccc2c(c1)N(Cc1ccc(F)cc1Cl)C(=O)CS2	5%	i	-1%	5%	-24%	?
O=c1nc(N/N=C/C=C/c2ccccc2)cn[nH]1	?	i	-7%	?	8.2µM*	1%
O=[N+]([O-])c1ccc(SNc2ccccc2)c([N+](=O)[O-])c1	-12%	i	0%	?	?	?
CC(OC(=O)/C=C/c1ccc2ccccc2n1)C(=O)NCc1ccccc1 (stereo not given)	9%	i	-30%	?	?	-37%
OCCC1CN(Cc2ccc(F)cc2)CCN1CCCc1ccccc1 (stereo not given)	-9%	i	-36%	?	-24%	1%
COCCN1C(=O)CCC1(C)C(=O)NC(C)(C)C (stereo not given)	14%	i	12%	15%	3%	-3%
CCOC(=O)c1c(C)[nH]c(CCC(=O)Nc2c(C)cccc2CC)c1C	.	.	-14%	?	16µM*	0%
O=S(=O)(NCC(c1ccccc1)N1CCNCC1)c1ccc(Cl)cc1 (stereo not given)	?	?	-101%	?	?	13µM*
CC(O)CSc1nc2c(c(=O)[nH]c(=O)n2C)n1Cc1ccccc1 (stereo not given)	0%	i	4%	-22%	-1%	14%
COc1cc(OC)cc(C(=O)N[C@H](C(=O)Nc2cc(F)ccc2C)C(C)C)c1	5%	i	-6%	-7%	-28%	-10%
SMILES	ATXN2 expr inh	S2 tox	HepG2 tox	DT40 TDP1 CPT	TDP1 cell noCPT	TGFb inhibitor
COc1ccc(Cl)cc1C(=O)NCCS(=O)(=O)N1CCN(c2ccccc2F)CC1	-26%	i	-2%	?	?	-13%
CCc1nn(CC(=O)Nc2cccc(C(C)=O)c2)c(=O)c2cc3sccc3n12	.	.	-45%	18µM*	?	-14%
O=C(Nc1ccccc1Cl)c1cc(=O)c2ccccc2o1	86%	i	7%	-2%	?	-30%
Cn1cccc1C(=O)NC(=O)COC(=O)c1cc(Cl)ccc1[N+](=O)[O-]	9%	i	4%	7%	1%	0%
CCOC(=O)c1ccc(S(=O)(=O)NCC(c2ccc(N(C)C)cc2)c2c[nH]c3ccccc23)cc1 (stereo not given)	-15%	i	-15%	?	?	?
CCCNC(=O)N1CCN(S(=O)(=O)c2ccc3c(ccn3C)c2)CC1	1%	i	-14%	.	.	-1%
CCCNC(=S)NC1CCCC1	3%	i	-13%	-22%	?	0%
CC(=O)N1c2ccc(S(=O)(=O)N3CCC(C(=O)NCc4ccccc4Cl)CC3)cc2CC1C (stereo not given)	.	i	-6%	-6%	?	25%
CCCCn1c(/N=C/c2ccccc2NS(=O)(=O)c2ccc(C)cc2)nc2ccccc21	8%	i	-4%	?	23µM*	16µM*
COc1ccc(CN2C(=O)CCCC2(C)c2nc3ccccc3[nH]2)cc1 (stereo not given)	5%	i	.	-4%	-10%	.
COc1ccc(C(=O)c2sc(Nc3cc(Cl)ccc3C)nc2N)cc1OC	?	i	-26%	?	?	?
O=C(CNC(c1ccccc1)c1ccccc1)Nc1cc([N+](=O)[O-])ccc1Cl	1%	i	6%	21µM*	16µM*	?
COc1cccc(-c2nnc3sc(-c4ccccn4)nn23)c1	22%	i	2%	?	23µM*	22%
Cc1ccc(S(=O)(=O)Nc2cc(-c3ccccc3)nn2C)cc1Cl	-4%	i	7%	-12%	-24%	0%
CCCC[n+]1c(/C=C/c2ccc(N(C)C)cc2)sc2ccccc21	.	.	-36%	0.025µM*	0.1µM*	?
COc1cccc(C(=O)Oc2cc(-c3ccccc3)no2)c1	0%	i	-21%	-9%	-3%	-8%
